Inconclusive results are not listed. Values without a mark were called inactive. Calls follow the shape of the dose curve; as a rule, active = well fitted inhibition curve with a large enough effect; inconclusive = small, poorly fitted or top-dose-only effect; inactive = flat fitted curve, though single readings scatter. Where a SMILES comes first, the peptide text is derived from it. Bridges are numbered along the chain shown (N, C = ends). [ ]: non-standard residue; d: D form. hArg = N=C(N)NCCCC[C@H](N)C(=O)O; Mpa = O=C(O)CCS
% is scaled to controls: 0 for no effect and ±100 for the full control effect.

The nature of the experiment: P-glycoprotein substrates identified in KB-8-5-11 adenocarcinoma cell line, qHTS therapeutic library screen (AID 1346987). Also: nearly all actives have a fitted effect of over 65% in size. As to conditions: KB-8-5-11 (P-gp overexpressing) viability, CellTiter-Glo, 72 h; series mostly up to 44.5 µM; activity change, negative = cytotoxicity: at the top concentration. The source says:
The ATP-binding cassette transporters P-glycoprotein (P-gp) is known to limit brain penetration of many chemotherapy drugs. […] As such, we developed a high-throughput screen (HTS) to identify substrates of P-gp from a series of chemical libraries including the National Center for Advancing Translational Sciences Pharmaceutical Collection NPC, 2,816 compounds), testing a total of 10,804 compounds, most of which have known mechanisms of action. We used the CellTiter-Glo viability assay to test library compounds against the parental KB-3-1 human cervical adenocarcinoma cell line and the colchicine-selected sub-line KB-8-5-11 that over-expresses P-gp. KB-8-5-11 cells were also tested in the presence of a P-gp inhibitor (tariquidar) to assess reversability of transporter-mediated resistance. Of the tested compounds, a total of 90 P-gp substrates were identified including 55 newly identified P-gp substrates. Substrates were confirmed using an orthogonal killing assay against HEK-293 cells transfected with P-gp. As exemplars, we confirmed that […] (cyclin-dependent kinase inhibitor); AT9283, (Janus kinase 2/3 inhibitor); ispinesib (kinesin spindle protein inhibitor); gedatolisib (PKI-587, phosphoinositide 3-kinase/mammalian target of rampamycin inhibitor); GSK-690693 (AKT inhibitor); and KW-2478 (heat shock protein 90 inhibitor) were substrates , and direct ATPase stimulation was assessed. ABCG2 was also found to confer high levels of resistance to AT9283, GSK-690693 and gedatolisib, while ispinesib, AT7519 and KW-2478 were weaker substrates.
The HeLa derivative cell line, KB-3-1, and its colchicine-selected, P-gp-overexpressing subline, KB-8-5-11 were maintained in DMEM with 10% FCS and Pen/Strep with glutamine at 37 degree C in 5% CO2. For KB-8-5-11 cells, colchicine was added to the medium at a concentration of 100 ng/mL. HEK-293 cells transfected with empty vector (pcDNA) or vector containing human ABCB1 (MDR-19) or ABCG2 (R-5) have been described previously (Robey, Lin, Qiu, Chan & Bates, 2011) and were maintained in EMEM supplemented with 10% FCS, Pen/Strep and glutamine with 2 mg/ml G418 to select for the expression of the transporter. Cultures were confirmed to be free of mycoplasma infection using the MycoAlert Mycoplasma Detection Kit (Lonza, Walkersville, MD). For the screen, assay medium was identical to culture medium except for KB-8-5-11 where colchicine was excluded from the medium.
All cell lines were plated into 1536-well plates at 500 cells/well in 5 uL media. Compounds were then pinned in dose-response using a 1536-head pin tool (Kalypsis, San Diego, CA) and plates were incubated at 37 degree C in 5% CO2 for an additional 72 h. CellTiter-Glo reagent (Promega) was dispensed into the wells, incubated for 5 min and luminescence was read on a ViewLux instrument (Perkin-Elmer). Cytotoxic compounds were defined as those that yielded a curve class of -1.1, -1.2, -2.1, -2.2, -2.3, or -2.4, a maximum response of >50% and an AC50 of < 10 uM. Cherry-picked hits from screening analysis were tested with both the KB pair of cell lines, and the pcDNA (empty vector control) and MDR-19 (P-gp overexpressing) pair were tested, in the absence and presence of tariquidar.
In the case of `CN(C/C=C/C#CC(C)(C)C)Cc1cccc2ccccc12`, the “activity change, negative = cytotoxicity” value is -0.168%.

Turning to `O=c1[nH]c(=O)n([C@H]2C[C@H](O)[C@@H](CO)O2)cc1I`, the “activity change, negative = cytotoxicity” value was -6.04% [at 17.3 µM].

`COc1ccc(Cc2cnc(N)nc2N)cc1OC`: the “activity change, negative = cytotoxicity” value is -3.94%.

On to `C[C@H]1COc2c(C3(N)CC3)c(F)cc3c(=O)c(C(=O)O)cn1c23`, for which the “activity change, negative = cytotoxicity” value is 3.29%.

On to `Cc1ccc(S(=O)(=O)NC(=O)NC2CCCCC2)cc1`, for which the “activity change, negative = cytotoxicity” value is -0.846%.

As for `CCOC(=O)[C@H](CCc1ccccc1)N[C@@H](C)C(=O)N1CCC[C@H]1C(=O)O`, the “activity change, negative = cytotoxicity” value is -11.5%.

On to `O=C1c2ccccc2C(=O)C1c1ccc(Br)cc1`, for which the “activity change, negative = cytotoxicity” value is -0.579%.

Take `O=C1CC[C@@H](C(=O)O)N1`: the “activity change, negative = cytotoxicity” value is -21.1%.

As to `COc1ccc(-c2cc(=O)c3c(O)cc(O[C@@H]4O[C@H](CO[C@@H]5O[C@@H](C)[C@H](O)[C@@H](O)[C@H]5O)[C@@H](O)[C@H](O)[C@H]4O)cc3o2)cc1O`, the “activity change, negative = cytotoxicity” value is 3.97%.

As for `Cc1c(I)c(=O)n(-c2ccccc2)n1C`, the “activity change, negative = cytotoxicity” value is 7.07%.

In the case of `Cc1ccsc1/C=C/C1=NCCCN1C`, the “activity change, negative = cytotoxicity” value was 8.23% [at 17.3 µM].

For `CCCCCCCCCCCCCCCCC(C(=O)O)C(O)(CC(=O)O)C(=O)O` (stereo not given), the “activity change, negative = cytotoxicity” value is -8.25%.

Regarding `NC(=O)[C@@H]1CSSCCC(=O)N[C@@H](CCCCN=C(N)N)C(=O)NCC(=O)N[C@@H](CC(=O)O)C(=O)N[C@@H](Cc2c[nH]c3ccccc23)C(=O)N2CCC[C@H]2C(=O)N1` ([Mpa][hArg]GDWPC-NH2; disulfide 1-7), the “activity change, negative = cytotoxicity” value is 1.94%.

`Cc1cccc(C)c1NC(=O)CC12CCCN1CCC2`: the “activity change, negative = cytotoxicity” value is 7.8%.

Consider `CC(=O)OCC(=O)[C@@]1(O)CC[C@H]2[C@@H]3CCC4=CC(=O)C=C[C@]4(C)[C@@]3(F)[C@@H](O)C[C@@]21C`, for which the “activity change, negative = cytotoxicity” value was 3.32% [at 17.3 µM].

Turning to `CC(O)CCCCn1c(=O)c2c(ncn2C)n(C)c1=O` (stereo not given), the “activity change, negative = cytotoxicity” value was -3.66%.

As to `NC(N)=NCCN1CCCCCCC1`, the “activity change, negative = cytotoxicity” value was 6.07% [at 17.3 µM].

For the compound `Cc1c(C)c2c(c(C)c1OC(=O)c1cccnc1)CC[C@@](C)(CCC[C@H](C)CCC[C@H](C)CCCC(C)C)O2`, the “activity change, negative = cytotoxicity” value was 5.21%.

Turning to `Cc1cc(C)c(NC(=O)CN(CC(=O)O)CC(=O)O)c(C)c1Br`, the “activity change, negative = cytotoxicity” value is 9.98%.

Regarding `O=C(CCBr)N1CCN(C(=O)CCBr)CC1`, the “activity change, negative = cytotoxicity” value was -0.699%.

With `Cc1ccc(S(=O)(=O)NC(=O)NC2CCCCCCC2)cc1`, the “activity change, negative = cytotoxicity” value is 12.3%.

Regarding `OCCN1C[C@H](O)[C@@H](O)[C@H](O)[C@H]1CO`, the “activity change, negative = cytotoxicity” value is 5.53%.

For `CCCCCC(N)=O`, the “activity change, negative = cytotoxicity” value was -3.51%.

Turning to `COc1ccc(C(=O)N2CCN(CC(=O)N3CCOCC3)CC2)cc1`, the “activity change, negative = cytotoxicity” value was -8.89%.

As to `CCN(CC)S(=O)(=O)c1ccc(C(=O)O)cc1`, the “activity change, negative = cytotoxicity” value was 8.47%.

Regarding `O=C(O)COC(=O)Cc1ccccc1Nc1c(Cl)cccc1Cl`, the “activity change, negative = cytotoxicity” value was -1.41% [at 17.3 µM].

Take `CC1(c2ccccc2)OC(C(=O)O)=CC1=O` (stereo not given): the “activity change, negative = cytotoxicity” value was 5.28%.

Turning to `O=c1[nH]c(=O)c2ccccc2o1`, the “activity change, negative = cytotoxicity” value was -1.92%.

With `CCC(C)(CN(C)C)OC(=O)c1ccccc1` (stereo not given), the “activity change, negative = cytotoxicity” value is 1.8% [at 17.3 µM].

In the case of `CCCCCC(C)N` (stereo not given), the “activity change, negative = cytotoxicity” value was 13.7%.

Consider `CCCCCCCCCCCCCCCCN`, for which the “activity change, negative = cytotoxicity” value is -2.55%.

On to `CC1CC(OC(=O)c2ccccc2O)CC(C)(C)C1` (stereo not given), for which the “activity change, negative = cytotoxicity” value was 1.67%.

For the compound `COc1ccccc1OC(=O)Oc1ccccc1OC`, the “activity change, negative = cytotoxicity” value is 24.2%.

For `CCCCCOC(=O)Nc1nc(=O)n([C@@H]2O[C@H](C)[C@@H](O)[C@H]2O)cc1F`, the “activity change, negative = cytotoxicity” value is -18.9%.

For the compound `O=C(O)c1cc(=O)c2ccccc2o1`, the “activity change, negative = cytotoxicity” value was -14.9%.

Regarding `O=C(Cn1ccnc1[N+](=O)[O-])NCc1ccccc1`, the “activity change, negative = cytotoxicity” value was 9.64%.

As to `CC(=O)N(CC(O)CN(C(C)=O)c1c(I)c(C(=O)NCC(O)CO)c(I)c(C(=O)NCC(O)CO)c1I)c1c(I)c(C(=O)NCC(O)CO)c(I)c(C(=O)NCC(O)CO)c1I` (stereo not given), the “activity change, negative = cytotoxicity” value is -10.9% [at 17.3 µM].

`NC(=O)NS(=O)(=O)c1ccc(N)cc1`: the “activity change, negative = cytotoxicity” value was -4.45%.

Consider `CC(CSC(=O)c1ccccc1)C(=O)N1C[C@@H](Sc2ccccc2)C[C@H]1C(=O)O` (stereo not given in full), for which the “activity change, negative = cytotoxicity” value was -4.09%.

For `NS(=O)(=O)c1cc(-c2nn[nH]n2)c(NCc2cccs2)cc1Cl`, the “activity change, negative = cytotoxicity” value is -5.61%.

The values above are taken from PubChem BioAssay (NCATS).
